# Screening data deposited in PubChem BioAssay by National Center for Advancing Translational Sciences (NCATS).
# Sampled rows, rich in hits. Any-hit rate of the full collection: about 5.5%.
# a7 integrin act: qHTS for Activators of Integrin-Mediated Alleviation for Muscular Dystrophy. alpha7betagal myoblasts, beta-gal FDG fluorescence, 48 h. Potency, µM (doses to about 38.3 µM), usual class: activators. 350,000 compounds, 0.064% hits; further: nearly all actives have a fitted effect of over 60% in size
#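 Alpha7betagal+/- myoblasts (passage 13) were plated 16-24 hr, then exposed to compounds (1:260 dilution of DMSO stock) for 48 hours at 37C. After MPER lysis, β-galactosidase reporter activity was read as FDG fluorescence (ex 480/em 540) after 30 minutes.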
# Chronic BCR inh: qHTS Assay to Find Inhibitors of Chronic Active B-Cell Receptor Signaling | ABC-DLBCL IkBa-CBG/CBR reporter, luminescence ratio, 4 h | Potency, µM (titrated, usually from 46.1 µM), usual class: inhibitors | 340,000 compounds, 0.05% hits; active means well fitted inhibition curve with a large enough effect in the signal ratio, with a control signal flat, not every such curve was filed as active; inconclusive means small, poorly fitted or top-dose-only effect, or effect the other way, or a change in a side signal; the % refers to the signal ratio
#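 Doxycycline induced both beetle luciferases in TMD8 lymphoma cells; IKK-driven degradation limits the IkappaBalpha-fused green signal, while red luminescence normalises for cell number and nonspecific effects. Compounds tested up to 46 uM, 4 hrs.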
# Mito fusion act: qHTS Assay for Small Molecule Inhibitors of Mitochondrial Division or Activators of Mitochondrial Fusion | S. cerevisiae fusion-defective mutant growth rescue, CellTiterGlo 48 h | Potency, µM (titrated, usually from 46.1 µM), usual class: activators | 320,000 compounds, 0.23% hits | AID 485298, 2010; further: nearly all actives have a fitted effect of over 45% in size
#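 Growth-rescue viability read-out: after 48 h at the non-permissive 37C in glycerol/ethanol YPEG, yeast mitochondrial fusion mutants are measured by CellTiterGlo luminescence; compounds (23 nl pinned per well) restoring growth score as division inhibitors or fusion activators.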
# Gal4-VP16 FLuc: VP16 counterscreen qHTS for inhibitors of ROR gamma transcriptional activity; Drosophila S2 Gal4-VP16 UAS-luciferase, luminescence, 20 h; Potency, µM (titrated, usually from 53.6 µM), hits mostly inhibitors; 310,000 compounds, 3.5% hits; AID 2546, 2010;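 further: Gal4-VP16 expression switched on by copper sulfate through the metallothionein promoter; nearly all actives have a fitted effect of over 50% in size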
# RORg inh: qHTS for inhibitors of ROR gamma transcriptional activity; Nuclear receptor ROR-gamma (Mus musculus), P51450; Drosophila S2 Gal4-RORgamma UAS-luciferase reporter, 20 h; Potency, µM (top dose mostly 53.6 µM), most hits filed as inhibitors; 310,000 compounds, 5.4% hits; AID 2551, 2010; further: nearly all actives have a fitted effect of over 60% in size
# Target sequence (P51450 whole entry, looked up, the tested form may be a part): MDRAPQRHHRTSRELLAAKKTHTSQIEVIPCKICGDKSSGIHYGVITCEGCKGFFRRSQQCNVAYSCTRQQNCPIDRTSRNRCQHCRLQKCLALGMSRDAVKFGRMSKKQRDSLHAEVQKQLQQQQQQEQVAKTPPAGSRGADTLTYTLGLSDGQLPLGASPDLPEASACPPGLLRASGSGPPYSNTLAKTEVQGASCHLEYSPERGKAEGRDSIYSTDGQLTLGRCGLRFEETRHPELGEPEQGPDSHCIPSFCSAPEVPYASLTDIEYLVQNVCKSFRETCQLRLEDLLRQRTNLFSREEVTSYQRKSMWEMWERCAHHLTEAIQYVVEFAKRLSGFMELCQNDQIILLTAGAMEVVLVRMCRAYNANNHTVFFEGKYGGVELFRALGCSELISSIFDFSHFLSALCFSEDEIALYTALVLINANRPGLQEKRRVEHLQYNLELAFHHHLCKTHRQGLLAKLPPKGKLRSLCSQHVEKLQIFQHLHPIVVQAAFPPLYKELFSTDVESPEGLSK
#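 Stably transfected Drosophila Schneider cells are the test system, with ROR gamma fused to Gal4 and luciferase under UAS control; luminescence is read after 20 hr of 700 uM copper sulfate induction at ambient temperature.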
# uPA generation: qHTS for Inhibitors of Cell Surface uPA Generation | cell surface uPA generation assay, qHTS | Potency, µM (titrated, usually from 38.3 µM), most hits filed as inhibitors | 330,000 compounds, 0.31% hits | AID 540303, 2011; active means well fitted inhibition curve with a large enough effect; inconclusive means small, poorly fitted or top-dose-only effect; inactive means no such curve, though single readings can be large or run the other way; tested in mouse RAW 264.7 cells; further: nearly all actives have a fitted effect of over 55% in size
# Hits are given with their value; i = inactive; ? = inconclusive; nt = not tested or not shown; [ ] = another dose, or the depositor's remark. Unless noted, the call rests on the fitted dose curve; in most records, active means well fitted curve in the direction sought with a large enough effect; inconclusive means small, poorly fitted or top-dose-only effect, or another doubt; inactive means no such curve, though single readings can be large; an effect the other way counts as inactive or inconclusive.
SMILES,a7 integrin act,Chronic BCR inh,Mito fusion act,Gal4-VP16 FLuc,RORg inh,uPA generation
C[C@@H](C(=O)NCc1ccc(C(F)(F)F)nc1)[C@H]1C[C@]1(C)[C@H](NC(=O)OCc1ccccc1)c1ccccc1,nt,nt,nt,i,i,nt
CCn1c(-c2csc3c2CCC(C)C3)n[nH]c1=S (stereo not given),i,i,i,2.8µM,2µM,i
CCCCC(=O)NC(c1ccc(OC)cc1)c1ccc2cccnc2c1O (stereo not given),i,nt,nt,nt,nt,nt
CSc1cccc(NC(=S)NCCCN2CCN(c3ccc(F)cc3)CC2)c1,i,i,i,?,6.31µM,i
c1ccc2c(c1)ncn2Cc1nnc2sc(-c3ccncc3)nn12,i,i,i,i,?,nt
CCC(=O)c1ccc(N2CCN(C(=O)c3ccccc3F)CC2)c(F)c1,i,i,10µM,i[10 µM],i,i
COc1ccc(NC(=O)CC2SC(=O)NC2=O)cc1 (stereo not given),i,?,i,13µM,11µM,i
Cc1ccc(C(=O)NC2CCCc3c2cnn3-c2ccc(F)cc2F)cn1 (stereo not given),nt,i,i,2.8µM,?,nt
O=C(CN1CCN(c2ccccn2)CC1)Nc1ccc(F)cc1F,i,?,i,i,i,i
O=C(C1CC1)N1CCC(C(O)(c2ccccc2)c2ccccc2)CC1,i,i,i,i,i,i
C/C(NCCc1ccccc1)=C1/CCOC1=O,i,nt,nt,nt,nt,nt
COc1cc(OC)cc(C(=O)NC(=S)N2CCCCCC2)c1,i,i,i,1.1µM,0.5µM,i
Cc1cc(C)n(-c2nc(C)c(C)c(=O)n2CC(=O)Nc2ccc(Cl)c(Cl)c2)n1,nt,i,nt,nt,nt,nt
COc1cc(C(C#N)N2N=C(c3ccccc3)CC2c2ccccc2)ccc1O (stereo not given),i,i,i,i,7.9µM,i
CCn1ncc(S(=O)(=O)N2CCN(c3cccc(OC)c3)CC2)c1C,i,i,i,nt,nt,i
CCOc1ccc(CN2CCNC(=O)C2CC(=O)NCc2ccccn2)cc1 (stereo not given),i,?,i,i,11µM,i
O=C(CN1CCN(CC(=O)Nc2ccccc2Cl)CC1)NCC1(N2CCOCC2)CCCCC1,i,i,i,nt,nt,i
COc1ccc(NC(=O)CC2C(=O)N(c3ccc(F)cc3)C(=S)N2NC(=O)c2ccc(Cl)cc2)cc1 (stereo not given),i,?,i,20µM,11µM,i
CC(C)C[C@H](NC(=O)N1CC(=O)Nc2ccccc21)C(=O)N[C@@H](Cc1ccccc1)C(=O)O,i,i,i,i,i,i
O=C1/C(=C\c2ccccn2)SC(=S)N1Nc1ncc(C(F)(F)F)cc1Cl,i,i,i,?,11µM,nt
O=C(COc1ccccc1Br)c1ccc(O)cc1O,i,?,?,?,10µM,i
Cc1cc(NC(=O)c2ccc3c(c2)C(=O)N(c2cccc(C)c2C)C3=O)no1,i,i,i,17.8µM,?,i
CC(C)(C)c1ccc(-c2n[nH]c(=S)n2CC2CCCO2)cc1 (stereo not given),i,i,i,10µM,2.82µM,i
S=c1[nH]cnc2sc(-c3ccccc3)cc12,i,?,i,4.47µM,1.41µM,i
COc1ccc(C(C)NC(=S)NCc2ccc(F)cc2)cc1OC (stereo not given),i,i,i,?,12.6µM,i
SMILES,a7 integrin act,Chronic BCR inh,Mito fusion act,Gal4-VP16 FLuc,RORg inh,uPA generation
O=C(NC(=S)NNC(=O)c1ccccc1F)c1cccnc1,i,?,i,?,11µM,i
O=C1CS/C(=N/N=C2C3CC4CC(C3)CC2C4)N1,i,i,i,3.16µM,4.47µM,i
O=c1cc(-c2ccccc2)oc2cc(O[C@@H]3O[C@H](CO)[C@@H](O)[C@H](O)[C@H]3O)c(O)c(O)c12,nt,nt,nt,i,i,nt
Clc1cccc(N/N=C(\Cc2nc3ccccc3[nH]2)c2ccccc2)c1,i,?,i,i,17.8µM,i
[O]=[Bi][O][Bi]=[O],nt,nt,nt,i,i[10 µM],nt
COc1ccccc1NC(=O)c1nc(S(=O)(=O)Cc2ccccc2)ncc1Cl,i,?,i,5µM,7.1µM,i
COc1ccc(Nc2nc(C)c3ccccc3n2)cc1,i,?,i,i,?,i
O=C1CC(Sc2cccs2)C(=O)N1c1ccccc1 (stereo not given),i,i,i,7.9µM,4.5µM,i
Cn1c(=O)c2c(nc(Sc3ncnn3CC(=O)N3CCOCC3)n2C)n(C)c1=O,i,i,i,i,i,i
O=C(COc1ccc(Br)cc1Br)NC(=S)Nc1cccc(CO)c1,i,?,?,8.9µM,1.4µM,i
Cc1cc(CC(C)C)n(-c2nc3ccccc3c(=O)n2OCC(=O)N(C)C)n1,i,i,i,6.3µM,2.2µM,i
O=C(O/N=C1/CCCc2occc21)c1ccc(Cl)cc1Cl,i,i,?,i,i,i
CC(C)C(=O)N(c1cc2sc(=O)oc2c2ccccc12)S(=O)(=O)c1cccs1,i,?,i,?,22.4µM,i
Cc1cc(C)cc(N2C(=O)C=CC2=O)c1,i,nt,nt,nt,nt,i
O=C(NNc1nc(-c2ccccc2)cs1)c1ccccc1,i,?,i,4µM,5µM,i
COc1cc2nc(CN3CCC(Cc4ccccc4)CC3)[nH]c(=O)c2cc1OC,i,i,i,i,11.2µM,i
C=CCn1c(O)c(N=NC(=S)Nc2ccccc2F)c2ccccc21,i,?,i,1.8µM,0.79µM,?
COc1ccccc1NC(=S)N(Cc1ccco1)Cc1cc2cccc(C)c2[nH]c1=O,i,i,i,i,i,i
COc1ccc(-c2nc3c(c4c2CC(C)OC4)CN(CCC(C)C)CC3)cc1 (stereo not given),nt,nt,nt,i[10 µM],i[10 µM],nt
CCCCCOc1ccc(NC(=O)Cn2c(-c3nonc3N)nc3ccccc32)cc1,nt,i,i,nt,nt,nt
COc1ccccc1-n1c(=O)c2c3c(sc2n2c(=S)[nH]nc12)CCC3,i,i,i,i,13µM,i
C/C1=C/CC(C)(C)/C=C/C/C(C)=C/CC1,nt,nt,nt,i,i,nt
Cc1cc(C2=NNC(=NCc3ccccc3)SC2)c(C)n1-c1c(C)n(C)n(-c2ccccc2)c1=O,i,?,i,i,i,i
COc1cccc(NC(=O)c2ncc(Cl)c(Cl)c2Cl)c1,i,?,i,?,i,i
Clc1ncnc2scc(-c3ccccc3)c12,i,i,i,i,?,i
C/C(=N/NC(=O)c1nnn(-c2nonc2N)c1COc1ccccc1)c1ccc(O)cc1,i,i,i,i,i,i
Fc1cccc2sc(Nc3nc4c(F)cccc4s3)nc12,i,i,i,?,4.5µM,i
CC(C)CC(CSc1ccc(Br)cc1)N1CCN(CCc2ccccc2)CCC1=O (stereo not given),nt,nt,nt,i,i,nt
COc1ccc2nc(NC(=O)c3ccc(F)cc3)sc2c1,i,?,i,i,11.2µM,i
